Screens: PubChem, The Scripps Research Institute Molecular Screening Center
TEAD-YAP inh – TEAD-YAP interaction inhibition; HEK-TIYL cells, TEAD-Gal4/YAP UAS-luciferase luminescence; inhibition, % at 9.12 µM; 1.4% of 640,000 active; AID 1259422; in the data active = inhibition above about 32%
MITF inh – human MITF inhibition, primary screen. inhibition, % at 2.6 µM. AID 1259374. 0.91% of 650,000 active. AlphaScreen MITF homodimerization, bead proximity signal; in the data active = inhibition above about 50%
FBW7 act – activators of human E3 ligase FBW7 | Q969H0 | AlphaScreen FBW7–phospho-cyclin E peptide binding, activator screen | normalized activity (activation), % at 26.1 µM | 0.13% of 650,000 active | AID 1259310; in the data active = normalized activity above about 1.9%;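 note: purified mutant Fbw7 with reduced substrate affinity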
GPR151 ag – human GPR151 activation. PathHunter beta-arrestin GPR151 cells, luminescence. activation, % at 11.2 µM. 1% of 650,000 active; in the data active = activation above about 4.9%
Target sequence (Q8TDV0 whole entry, looked up): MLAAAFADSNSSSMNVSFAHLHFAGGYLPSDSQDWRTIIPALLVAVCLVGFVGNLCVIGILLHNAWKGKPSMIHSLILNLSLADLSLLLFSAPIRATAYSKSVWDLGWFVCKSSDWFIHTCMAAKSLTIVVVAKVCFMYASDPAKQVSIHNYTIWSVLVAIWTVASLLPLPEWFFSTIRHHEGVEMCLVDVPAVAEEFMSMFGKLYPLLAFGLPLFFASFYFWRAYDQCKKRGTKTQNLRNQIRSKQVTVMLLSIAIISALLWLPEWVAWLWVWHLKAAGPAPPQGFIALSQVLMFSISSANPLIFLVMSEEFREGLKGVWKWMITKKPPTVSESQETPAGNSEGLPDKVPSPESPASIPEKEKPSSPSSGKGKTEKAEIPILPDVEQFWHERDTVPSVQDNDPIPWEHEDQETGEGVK
MITF inh conf – confirmation of human MITF inhibitors; AlphaScreen MITF homodimerization, biotin/His-MITF beads; 16% of 4,700 active; shares compounds with MITF inh; inhibition, % at 2.6 µM;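 active = inhibition above a cutoff derived from the DMSO control wells, cut at about 28% in these data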;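 note: inhibitors lower the bead chemiluminescence by keeping MITF from dimerizing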
AlphaScreen DR – counter-screen: compounds optically interfering with AlphaScreen; shares compounds with MITF inh; 6% of 480 active; IC50, µM; AlphaScreen optical interference counterscreen, cell-free; call rule not given here
AS interf ctr – AlphaScreen optical interference, counter-screen. shares compounds with MITF inh. LysRS AlphaScreen counterscreen, signal interference, triplicate. inhibition, % at 2.6 µM. 7.6% of 4,700 active;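 active = inhibition above a cutoff derived from the DMSO control wells, cut at about 30% in these data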
Each line names hits and unclear results; the compound was inactive in the other large screens (follow-up assays come after a bar, where shown). A selection: hits, their analogues and other compounds. The true share with any hit is near 3.5%.

CN(C)CC(C)(C)CNCC(=O)Nc1ccc(OC(F)(F)F)cc1	MITF inh 55 | MITF inh conf inactive | AS interf ctr inactive
Cc1ccc(NC(=O)NC23CC4CC(CC(C4)C2)C3)cc1NC(=O)NC12CC3CC(CC(C3)C1)C2	none
CCCN(Cc1cccc([N+](=O)[O-])c1)CC1CC1	MITF inh 54 | MITF inh conf inactive | AS interf ctr inactive
O=C(Nc1ccccc1)C1CCCN1C(=O)NC1CCCCC1 (stereo unspecified)	none
Cc1ccc(NCC(=O)N/N=C/c2ccccc2O)cc1	none
Cc1ccnc(SCc2nc3ccc(Cl)cn3c2Br)n1	none
O=C(NC1CCCCC1)N1CCN2C(=O)[C@@H]3C[C@@H](O)CN3C(=O)[C@H]2C1	MITF inh 80.5 | MITF inh conf 73.4 | AlphaScreen DR inactive | AS interf ctr inactive
CC(C)CC(=O)N1CCN(CCCc2ccccc2)CC1	MITF inh 52.3 | MITF inh conf inactive | AS interf ctr inactive
CN(Cc1ccccc1)Cc1ccccn1	MITF inh 54 | MITF inh conf inactive | AS interf ctr inactive
c1ccc(CNc2nc(NC3CCN(Cc4ccccc4)CC3)nc3c2ncn3C2CCCCC2)cc1	none
COc1ccc(-c2csc(Nc3ccc(N(C)C)cc3)n2)cc1OC	none
COc1ccc(Br)cc1CN1CCN(C(=O)c2cccs2)CC1	MITF inh 64 | MITF inh conf inactive | AS interf ctr inactive
CCOc1ccc2ccccc2c1/C=N\NC(=O)c1ccc([N+](=O)[O-])cc1	none
C#CCN(C)C(=O)c1cnc2sc(C)cn2c1=O	MITF inh 57 | MITF inh conf inactive | AS interf ctr inactive
O=C(Nc1cccc(C(F)(F)F)c1)c1cc([N+](=O)[O-])ccc1N1CCN(CCO)CC1	none
CC(C)C(=O)NCCc1nnc2n1CCN(Cc1cc3ccccc3o1)CC2	none
COC(=O)c1ccc(C(=O)OC)c(NC(=O)c2cc3c(ccc4ccccc43)oc2=O)c1	none
CCn1c(SCC(=O)N2CCCC2)nnc1-c1c[nH]c2ccccc12	none
COc1cccc(CN2CCN(Cc3ccc(OC)c4ccccc34)CC2)c1OC	MITF inh 70 | MITF inh conf inactive | AS interf ctr inactive
Cc1nc(NCc2cccnc2)c2c(C)c(C)sc2n1	none
O=C(CN1CCN(C(=O)c2c(F)cccc2Cl)CC1)c1ccco1	none
CC(=O)N1CCN(c2ccc(NC(=S)NC(=O)c3ccccc3)cc2)CC1	MITF inh 52 | MITF inh conf inactive | AS interf ctr inactive
CCCN(CCC)S(=O)(=O)c1ccc(C(=O)Nc2nc3c(ccc4ccccc43)s2)cc1	none
O=c1c2ccc(Cl)cc2[nH]c(=S)n1-c1ccc(Oc2ccccc2)cc1	none
Fc1ccccc1N1CCN(CC2CC3C=CC2C3)CC1 (stereo unspecified)	none
Cc1cc(N)n(-c2ccccc2C(F)(F)F)n1	none
COc1cccc(CN2CCN(Cc3ccc(OC)c(OC)c3OC)CC2)c1OC	MITF inh 77 | MITF inh conf inactive | AS interf ctr inactive
O=C(Cn1ncn2cccc2c1=O)N1CCc2ccccc2C1	MITF inh 66 | MITF inh conf 67 | AlphaScreen DR inactive | AS interf ctr inactive
CN1CCN(CCOc2ccc(Cl)cc2C(C)(C)C)CC1	MITF inh 79 | MITF inh conf inactive | AS interf ctr inactive
C=CCc1cc(C)ccc1OCCCNCCOC	MITF inh 57.9 | MITF inh conf inactive | AS interf ctr inactive
Fc1ccccc1CN1CCN(Cc2ccc3ccccc3c2)CC1	MITF inh 75 | MITF inh conf inactive | AS interf ctr inactive
COC(=O)c1cc(S(=O)(=O)NCCCN(C)Cc2ccccc2)c[nH]1	MITF inh 56 | MITF inh conf inactive | AS interf ctr inactive
C#CCNc1c(C)c(C)nc2ncnn12	MITF inh 68.2 | MITF inh conf inactive | AS interf ctr inactive
COc1cc(-c2nn3cc(-c4ccccc4)nc3s2)cc(OC)c1OC	none
COc1ccc(CN2CCN(C(=O)c3ccco3)CC2)cc1Br	MITF inh 53 | MITF inh conf inactive | AS interf ctr inactive
Cc1ccc(CN2CCN3C(=O)[C@@H](CO)NC(=O)[C@H]3C2)cc1C	none
Cc1cc(Cl)c(OCCCN2CCN(C)CC2)c(Br)c1	MITF inh 65 | MITF inh conf inactive | AS interf ctr inactive
Cc1cc(N/C=C\C(=O)c2cccs2)no1	none
Cc1ccc(C(=O)NC2CCN(C(=S)NCc3ccco3)CC2)cc1	none
CCOc1ccccc1CN(C)CCc1ccccn1	MITF inh 89 | MITF inh conf inactive | AS interf ctr inactive
O=C(Cc1ccccc1)Nc1ccc(Nc2ccc(-n3cccn3)nn2)cc1	MITF inh 60 | MITF inh conf inactive | AS interf ctr inactive
CCN1CCN(CCCCOc2ccccc2C=O)CC1	MITF inh 57.9 | MITF inh conf inactive | AS interf ctr inactive
CCOC(=O)c1cnc2ccccc2c1Nc1cccc(OC)c1	MITF inh 73 | MITF inh conf inactive | AS interf ctr inactive
COC(=O)c1ccc(NC(=O)C(C)Sc2ncn[nH]2)cc1 (stereo unspecified)	none
C1=CC2CC1CC2CN1CCN(Cc2ccc3c(c2)OCO3)CC1 (stereo unspecified)	MITF inh 58 | MITF inh conf inactive | AS interf ctr inactive
COc1cccc(CN2CCN(C(=O)c3ccccc3)CC2)c1	MITF inh 60 | MITF inh conf inactive | AS interf ctr inactive
Cc1cc(NCc2ccccc2F)n2ncnc2n1	MITF inh 51 | MITF inh conf inactive | AS interf ctr inactive
Cn1c(-c2ccc(F)cc2)cnc1NCc1cccc(F)c1	MITF inh 53 | MITF inh conf inactive | AS interf ctr inactive
N#CC1=C(SCC(=O)Nc2cccc(Br)c2)NC(=O)CC1c1cccs1 (stereo unspecified)	none
COc1cc2nc(CN3CCCC3c3nccs3)nc(N)c2cc1OC (stereo unspecified)	MITF inh 64.4 | MITF inh conf 61.1 | AS interf ctr 99.2
COCCNCCOc1ccc(Cl)cc1C(C)(C)C	MITF inh 74 | MITF inh conf inactive | AS interf ctr inactive
CC(C)(c1ccc(O)c(N)c1)c1ccc(O)c(N)c1	MITF inh 74 | MITF inh conf inactive | AS interf ctr 33
CCC(=O)Nc1cccc(-c2nc3cccnc3s2)c1	none
COCCC(=O)NC(C)c1nnc2n1CCN(C/C=C/c1ccc(N(C)C)cc1)CC2 (stereo unspecified)	none
CC(=O)c1ccc(N(C(=O)c2nc3nc(C)ccn3n2)c2nc3ccccc3s2)cc1	none
O=C(Nc1ccc(F)cc1)C1CCCN1c1nnc(N2CCCC2=O)s1 (stereo unspecified)	none
